Paper PMC4336329 (PLoS ONE, 2015)
Hit rate of the full screen: of about 310,000 compounds, about 14,000 (4.5%) showed an effect of 50% or more. Effects have a minus sign here. Many of the other results were omitted from the sample, so strong results are more common in it than they were.

target: human ether-à-go-go-related gene (hERG) potassium channel (human, UniProt Q12809); experiment: primary screen, population patch clamp on CHO cells stably expressing hERG; higher = less effect of the substance
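Note: peak tail current of the secondary pulse compared with the same well before compound.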

Chain of human ether-à-go-go-related gene (hERG) potassium channel (Q12809 whole entry, looked up): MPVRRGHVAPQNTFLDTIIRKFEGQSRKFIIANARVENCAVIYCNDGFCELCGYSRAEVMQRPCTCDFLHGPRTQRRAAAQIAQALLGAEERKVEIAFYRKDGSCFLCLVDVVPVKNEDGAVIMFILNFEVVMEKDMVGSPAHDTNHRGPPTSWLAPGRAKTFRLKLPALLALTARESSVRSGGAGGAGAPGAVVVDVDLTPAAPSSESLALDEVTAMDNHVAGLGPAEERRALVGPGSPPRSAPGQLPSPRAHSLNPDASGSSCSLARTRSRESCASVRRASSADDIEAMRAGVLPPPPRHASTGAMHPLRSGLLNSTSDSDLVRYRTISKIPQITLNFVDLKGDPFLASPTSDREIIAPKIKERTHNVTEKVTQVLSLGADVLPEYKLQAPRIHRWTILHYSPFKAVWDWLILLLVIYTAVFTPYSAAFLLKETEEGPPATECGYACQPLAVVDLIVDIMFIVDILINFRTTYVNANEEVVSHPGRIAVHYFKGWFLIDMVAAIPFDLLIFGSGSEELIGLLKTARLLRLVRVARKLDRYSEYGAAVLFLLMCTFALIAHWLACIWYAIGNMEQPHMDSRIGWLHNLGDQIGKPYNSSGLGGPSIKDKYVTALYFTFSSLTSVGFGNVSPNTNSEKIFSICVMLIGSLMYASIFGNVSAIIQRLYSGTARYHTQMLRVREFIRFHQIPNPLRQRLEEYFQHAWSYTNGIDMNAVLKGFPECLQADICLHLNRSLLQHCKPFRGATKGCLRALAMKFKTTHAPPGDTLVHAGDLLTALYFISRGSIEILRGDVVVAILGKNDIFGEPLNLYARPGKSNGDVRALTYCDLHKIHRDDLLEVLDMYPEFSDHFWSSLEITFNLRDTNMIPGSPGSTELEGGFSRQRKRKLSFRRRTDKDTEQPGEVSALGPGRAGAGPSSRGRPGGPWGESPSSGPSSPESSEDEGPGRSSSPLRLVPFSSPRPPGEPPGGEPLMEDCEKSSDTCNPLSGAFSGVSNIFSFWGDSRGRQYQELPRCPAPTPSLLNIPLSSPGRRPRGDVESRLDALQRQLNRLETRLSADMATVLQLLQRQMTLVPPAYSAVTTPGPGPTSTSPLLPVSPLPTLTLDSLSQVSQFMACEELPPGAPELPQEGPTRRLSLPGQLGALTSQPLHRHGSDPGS

| Structure (SMILES) | hERG current change (%, negative = inhibition) at 10uM |
| --- | --- |
| O=c1[nH]c(SCc2ccc(Cl)cc2)nc2ccsc12 | -67% |
| CCn1c(=S)sc2c(=O)n(CC(=O)NCCCc3ccccc3)c(C)nc21 | 18.8% |
| O=C(O)C(=O)O.O=C(c1ccncc1)N1CCN(C2CCC(c3ccccc3)CC2)CC1 (stereo not shown) | -63.4% |
| Cc1cc(CNC(=O)c2cccnc2Cl)c2ccccc2n1 | -2.82% |
| CCn1c(CSc2nc3ccccc3s2)nnc1SCC(=O)c1ccc2c(c1)OCCO2 | -10.5% |
| Cc1ccc2nc(-c3ccc4c(c3)OCCO4)cn2c1 | -16% |
| Cc1cc(C)nc(SCCc2ccncc2)n1.Cl | 9.82% |
| CCOC(=O)N1CCN(C(=O)c2ccccc2N(Cc2ccccc2)S(=O)(=O)c2ccc(OC)cc2)CC1 | -26.3% |
| c1ccc(-n2nnc3ccccc32)nc1 | 3.7% |
| CN1C(=O)S/C(=C/c2cccnc2)C1=O | -0.904% |
| CC1(C)CC(NCc2ccccc2)CCO1.Cl (stereo not shown) | 5.1% |
| COc1cccc(-n2cc(CNCc3c(C(=O)N(C)C)nc4ccc(Cl)cn34)cn2)c1 | -55.9% |
| Cn1c(-c2ccc(Cl)nc2)nc2cc(Cl)ccc21 | -9.09% |
| OCC1(CCOc2ccccc2)CCN(Cc2cc(Cl)ccc2O)CC1 | -24.7% |
| CCc1nnc(NC(=O)CCS(=O)(=O)c2ccccc2)s1 | 23.8% |
| CCNCCC(=O)N1c2ccccc2Sc2ccc(NC(=O)OCC)cc21.Cl | -29.6% |
| CC(C)(C)c1ccc(OCC(O)CN2CCN(c3ccccn3)CC2)cc1.Cl (stereo not shown) | -16% |
| NS(=O)(=O)c1ccc(CCNC(=O)CNCCc2ccccc2)cc1 | 16.2% |
| CCc1cc2c(NCCO)ncnc2s1 | 14.3% |
| CSc1ccc(C(=O)C2CCCN(C(=O)c3nn(C)c(=O)c4ccccc34)C2)cc1 (stereo not shown) | -64.9% |
| CCOC(=O)c1cnn(-c2sc(C(=O)OCC)c(C)c2C(=O)OCC)c1N | 16.4% |
| CCN(CC)S(=O)(=O)c1cccc(-c2nnc(SCCCC(=O)c3ccccc3)o2)c1 | -23.8% |
| CCn1c(SC)nnc1-c1nn(-c2ccccc2)ccc1=O | 11.3% |
| COc1ccc(N(CC(=O)Nc2ccccc2F)S(=O)(=O)c2ccc(OC)c(OC)c2)cc1 | -24.2% |
| Cc1ccc2c(O)c(C)c(=O)[nH]c2n1 | 24.3% |
